Where “and” joins values, the source holds several entries; their conditions need not be identical. Identical values can stand only once. Results filed as inconclusive are left out. Entries that show only a call come without a potency. Calls of active or inactive are those of the source. Unless noted, calls follow the shape of the dose curve; as a rule, active = well fitted curve in the direction sought with a large enough effect; inconclusive = small, poorly fitted or top-dose-only effect, or another doubt; inactive = no such curve, though single readings can be large; an effect the other way counts as inactive or inconclusive.
What was measured:
[1] = biological target: Calcium and integrin-binding protein 1 (Homo sapiens) (UniProt Q99828); experiment: Primary qHTS for Identification of Calcium Integrin Binding Protein 1 (CIB1) Competitor (AID 1508620); settings: CIB1-GST / FITC-alphaIIb peptide fluorescence polarization; series mostly up to 114 µM;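 also: GST tagged CIB1 binding a fluorescein labelled alphaIIb integrin peptide tracer; top concentration of the series differs between compounds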
Chain of Calcium and integrin-binding protein 1 (Homo sapiens) (Q99828 whole entry, looked up): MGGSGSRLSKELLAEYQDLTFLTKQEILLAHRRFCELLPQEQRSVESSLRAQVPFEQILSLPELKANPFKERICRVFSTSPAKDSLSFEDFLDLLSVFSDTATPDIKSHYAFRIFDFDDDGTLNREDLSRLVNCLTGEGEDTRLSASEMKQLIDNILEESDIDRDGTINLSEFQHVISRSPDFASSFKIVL
In short: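 Fluorescence polarization competition: GST-tagged CIB1 (1 uM final) preincubated with compound 15 min at room temperature, then FITC-labelled alphaIIb peptide (100 nM final) added. After 15 min at room temperature, polarization read at Ex 480/Em 540.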

[2] = Primary qHTS for inhibitors of nuclear receptor binding SET domain protein 2 (NSD2) in an isogenic RCH-ACV NSD2 p.E1099K mutant (9B) (AID 1645876); settings: RCH-ACV NSD2 E1099K (9B) viability, CellTiter-Glo, 72 h; series mostly up to 44.9 µM; also: nearly all actives have a fitted effect of over 70% in size; also: potency is read from the fitted curve at half-maximal effect
[3] = Primary qHTS for inhibitors of nuclear receptor binding SET domain protein 2 (NSD2) in an RCH-ACV wild type WT cells (2C) (AID 1645877); settings: RCH-ACV (leukaemia line) NSD2 WT (2C) viability, CellTiter-Glo, 72 h; series mostly up to 44.9 µM; also: nearly all actives have a fitted effect of over 70% in size; also: potency is read from the fitted curve at half-maximal effect
[4] = biological target: Glutathione peroxidase 1 (Homo sapiens) (UniProt P07203); experiment: Primary qHTS Assay for Inhibitors of Recombinant Selenoprotein Glutathione Peroxidase 1 (GPX1) (AID 1845191); settings: recombinant GPX1, GR-coupled NADPH fluorescence, 15 min; series mostly up to 48.8 µM; also: nearly all actives have a fitted effect of over 65% in size
Chain of Glutathione peroxidase 1 (Homo sapiens) (P07203 whole entry, looked up): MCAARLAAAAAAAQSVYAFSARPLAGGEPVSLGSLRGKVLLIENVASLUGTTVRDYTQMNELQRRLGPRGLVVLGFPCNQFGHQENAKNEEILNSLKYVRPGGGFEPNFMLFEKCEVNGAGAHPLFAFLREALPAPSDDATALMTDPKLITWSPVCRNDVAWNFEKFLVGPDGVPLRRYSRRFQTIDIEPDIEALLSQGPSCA
In short: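 GR-coupled assay: compounds preincubated 30 min at room temperature with GPX1, then reaction started with CHP; final 10 nM GPX1, 1 mM GSH, 0.5 mM CHP, 0.5 mM NADPH, 100 nM GR, 0.01% BSA, pH 7.5 Tris buffer. NADPH fluorescence (340/450 nm) read at 0 and 15 min.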

[5] = biological target: Phospholipid hydroperoxide glutathione peroxidase GPX4 (Homo sapiens) (UniProt P36969); experiment: Primary qHTS Assay for Inhibitors of Recombinant Selenoprotein Glutathione Peroxidase 4 (GPX4) (AID 1845192); settings: recombinant GPX4, GR-coupled NADPH fluorescence, 15 min; series mostly up to 50 µM; also: nearly all actives have a fitted effect of over 65% in size
Chain of Phospholipid hydroperoxide glutathione peroxidase GPX4 (Homo sapiens) (P36969 whole entry, looked up): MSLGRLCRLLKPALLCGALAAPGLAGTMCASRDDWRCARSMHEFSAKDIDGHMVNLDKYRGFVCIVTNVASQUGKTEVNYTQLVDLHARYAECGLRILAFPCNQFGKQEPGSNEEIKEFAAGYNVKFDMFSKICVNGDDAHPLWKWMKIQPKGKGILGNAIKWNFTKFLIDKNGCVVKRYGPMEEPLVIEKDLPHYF
In short: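 GR-coupled assay: recombinant GPX4 preincubated 30 min with compound at room temperature; final 200 nM GPX4, 1 mM GSH, 0.5 mM cumene hydroperoxide, 0.5 mM NADPH, 100 nM GR, 0.01% BSA, pH 7.5 Tris. NADPH fluorescence (340/450 nm) read at 0 and 15 min.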

[6] = qHTS drug screen for cell cycle checkpoint inhibitors in PARPi-resistant BRCA-mutant ovarian cancer cell lines. (AID 1963452; calls by dose curve); settings: PEO1/OlaR viability, CellTiter-Glo luminescence, 96 h, stronger effect = lower value
In short: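 PEO1, PEO4 and PEO1/OlaR ovarian cancer cells, 600 per well, exposed 96 h at 37C to a dilution series. Viability read by CellTiter-Glo luminescence, normalized to DMSO and empty wells; activity summarized as Z-AUC.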

HaCat = experiment: Cytotoxic Profiling of Annotated Libraries Using Quantitative High-Throughput Screening (AID 1296008); settings: Five cell lines viability, CellTiter-Glo ATP luminescence, 48-72 h; max response: stronger effect = lower value; also: potency is read from the fitted curve at half-maximal effect; nearly all actives have a fitted effect of over 60% in size
In short: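 Cells exposed to compounds for 48 or 72 hr at 37 degrees Celsius. Viability read as ATP-coupled luminescence with CellTiter-Glo after 10 min at room temperature.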

[7] = test system: Zika virus NS2B-NS3 protease (unlinked complex); experiment: Primary screen GU Rhodamine qHTS for Zika virus inhibitors: Unlinked NS2B-NS3 protease assay (AID 1347159); settings: Recombinant ZIKV NS2B-NS3 protease, Rhodamine110 substrate fluorescence; series mostly up to 107 µM; also: nearly all actives have a fitted effect of over 60% in size
In short: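 A qHTS format was used, with compound concentrations ranging up to 114 microM. Each compound was preincubated with 25 nM NS2B-NS3 protease, and the substrate was then added at 1.5 microM. Curves were fitted with a 4-parameter Hill model.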

[8] = test system: Zika virus NS2B-NS3 protease (linked construct); experiment: Primary screen NINDS Rhodamine qHTS for Zika virus inhibitors (AID 1347160); settings: purified NS2B-NS3 protease, Rhodamine110 substrate fluorescence; series mostly up to 57.1 µM; also: nearly all actives have a fitted effect of over 55% in size
In short: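 Kinetic fluorescence (Ex 480 nm, Em 540 nm) over 15 min with 1.5 microM Rhodamine110 peptide and 25 nM linked protease.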

[9] = test system: Nanoluciferase (engineered Oplophorus gracilirostris luciferase); experiment: Primary Nanoluciferase (NLuc) qHTS assay for identification of artifact compounds. (AID 1845222); settings: NLuc-conditioned medium, Nano-Glo luminescence, 5 min; series mostly up to 54.1 µM;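 also: NLuc secreted into diluted conditioned medium of S16 cells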
In short: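 S16 cell supernatant NLuc, 1:55; cpds qHTS; 15 min RT dark; Nano-Glo substrate 1:100, 5 min; luminescence; Hill fit of % inhibition.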

C33A = experiment: Primary qHTS to identify gynecologic anti-cancer compounds using libraries of approved drugs and bioactive compounds (AID 1345084); settings: Gynecologic cancer cell panel viability, ATPlite luminescence, 48 h; series mostly up to 57.5 µM; also: nearly all actives have a fitted effect of over 55% in size; also: potency is read from the fitted curve at half-maximal effect
In short: (§1)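 Five-concentration response, 48 h; readout is ATP-driven luciferase luminescence.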

CASKI = experiment: as above; settings: Gynecologic cancer cell panel viability, ATPlite luminescence, 48 h; series mostly up to 57.5 µM
In short: as §1

Es-2 = experiment: as above; settings: Gynecologic cancer cell panel viability, ATPlite luminescence, 48 h; series mostly up to 57.5 µM
In short: as §1

HeLa = experiment: as above; settings: Gynecologic cancer cell panel viability, ATPlite luminescence, 48 h; series mostly up to 57.5 µM
In short: as §1

Hek293T = experiment: as above; settings: Gynecologic cancer cell panel viability, ATPlite luminescence, 48 h, control line for the selectivity index; series mostly up to 57.5 µM
In short: as §1

JEG-3 = experiment: as above; settings: Gynecologic cancer cell panel viability, ATPlite luminescence, 48 h; series mostly up to 57.5 µM
In short: as §1

OV90 = experiment: as above; settings: Gynecologic cancer cell panel viability, ATPlite luminescence, 48 h; series mostly up to 57.5 µM
In short: as §1

Tov-21-G = experiment: as above; settings: Gynecologic cancer cell panel viability, ATPlite luminescence, 48 h; series mostly up to 57.5 µM
In short: as §1

Tov112D = experiment: as above; settings: Gynecologic cancer cell panel viability, ATPlite luminescence, 48 h; series mostly up to 57.5 µM
In short: as §1

[10] = biological target: Luciferin 4-monooxygenase (Photinus pyralis) (UniProt P08659); experiment: Primary firefly luciferase (FLuc) qHTS assay for identification of artifact compounds. (AID 1845220); settings: purified firefly luciferase, luminescence, 5 min; series mostly up to 54.1 µM; also: nearly all actives have a fitted effect of over 60% in size
In short: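 Enzymatic FLuc inhibition assay: compounds pre-exposed to luciferin/ATP (10 uM each) for 15 min, then purified P. pyralis enzyme at 10 nM added. Read-out: luminescence at 5 min.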

[11] = measured here: PEO1 parental Z-AUC

O=c1c(-n2ccnn2)c[nH]n1-c1cc(N2CCOCC2)ncn1
outcome [1]: inactive
Potency [2]: 20.9 µM (active)
Potency [3]: 20.9 µM (active)
Potency [4]: inactive
Potency [5]: inactive
Z-AUC [6]: 1.14 (inactive)
Z-AUC [6, 11]: 0.854
Z-AUC ([6]; measured here: PEO4 Z-AUC): 1.55
Potency (HaCat): 1.86 µM (active)

N#C[C@@H]1C[C@@H]2C[C@@H]2N1C(=O)[C@@H](N)C12CC3CC(CC(O)(C3)C1)C2
Potency [7]: inactive
Potency [8]: inactive
outcome [1]: inactive
Potency [2]: inactive
Potency [3]: inactive
Potency [4]: inactive
Potency [5]: inactive
Potency [9]: inactive
Z-AUC [6]: -0.557 (inactive)
Z-AUC [6, 11]: 0.593
Z-AUC ([6]; measured here: PEO4 Z-AUC): -0.565
Potency (C33A): inactive
Potency (CASKI): inactive
Potency (Es-2): inactive
Potency (HeLa): inactive
Potency (Hek293T): inactive
Potency (JEG-3): inactive
Potency (OV90): inactive
Potency (Tov-21-G): inactive
Potency (Tov112D): inactive

COc1cc(N2CCOCC2)ccc1Nc1ncc(F)c(Nc2ccccc2NS(C)(=O)=O)n1
Potency [7]: inactive
Potency [8]: inactive
outcome [1]: inactive
Potency [2]: 8.17 µM (active)
Potency [3]: 8.17 µM (active)
Potency [5]: inactive
Potency [10]: inactive
Potency [9]: inactive
Potency (HaCat): 7.31 µM (active)
Potency (Es-2): inactive

CC1(CO)CCCC2(C)C1C(OC(=O)c1ccccc1)C=C1C(=O)OCC12O (stereo not drawn)
Potency [8]: inactive
Potency [2]: 2.84 µM (active)
Potency [3]: 1.79 µM (active)
Potency [4]: inactive
Potency [5]: inactive
Potency [9]: inactive
Potency (CASKI): inactive
Potency (HeLa): inactive
Potency (JEG-3): inactive
Potency (Tov-21-G): 11.2 µM (active)
Potency (Tov112D): inactive

C=C(C)C(=O)O[C@H]1[C@H]2C(=C)C(=O)O[C@@H]2C[C@@H](C)/C=C\C(=O)[C@](C)(O)[C@@H]1OC(C)=O
Potency [7]: inactive
Potency [8]: inactive
outcome [1]: inactive
Potency [3]: inactive
Potency [5]: inactive
Potency [10]: inactive
Potency [9]: inactive
Potency (C33A): 11.2 µM (active)
Potency (Es-2): 11.2 µM (active)
Potency (JEG-3): 10 µM (active)
Potency (Tov-21-G): 7.94 µM (active)

C=CC(=O)N1CCN(C(=O)c2cc(-c3cc(Cl)ccc3Cl)c(Cl)cc2OC)CC1
Potency [7]: inactive
Potency [8]: inactive
outcome [1]: inactive
Potency [2]: 11.5 µM (active)
Potency [3]: 8.17 µM (active)
Potency [4]: inactive
Potency [5]: inactive
Potency [10]: inactive
Potency [9]: inactive
Potency (CASKI): inactive
Potency (JEG-3): inactive
Potency (OV90): inactive

COc1c(N2CC3CCCNC3C2)c(F)cc2c(=O)c(C(=O)O)cn(C3CC3)c12 (stereo not drawn)
Potency [7]: inactive
Potency [8]: inactive
outcome [1]: inactive
Potency [2]: inactive
Potency [10]: inactive
Potency [9]: inactive
Potency (C33A): inactive
Potency (CASKI): inactive
Potency (Es-2): inactive
Potency (HeLa): inactive
Potency (Hek293T): inactive
Potency (JEG-3): inactive
Potency (OV90): inactive
Potency (Tov-21-G): inactive
Potency (Tov112D): inactive

Nc1nc(NCC2CCC(CNS(=O)(=O)c3cccc4ccccc34)CC2)nc2ccccc12 (stereo not drawn)
Potency [7]: inactive
Potency [8]: inactive
outcome [1]: inactive
Potency [2]: 4.09 µM (active)
Potency [3]: 2.58 µM (active)
Potency [4]: inactive
Potency [5]: inactive
Potency [10]: inactive
Potency [9]: inactive
Potency (C33A): inactive
Potency (CASKI): inactive
Potency (Es-2): inactive
Potency (HeLa): inactive
Potency (Hek293T): inactive
Potency (JEG-3): inactive
Potency (Tov-21-G): inactive

COCCNCc1ccc(-c2cc3nccc(Oc4ccc(NC(=S)NC(=O)Cc5ccc(F)cc5)cc4F)c3s2)nc1
Potency [7]: inactive
Potency [8]: inactive
outcome [1]: inactive
Potency [2]: 2.9 µM (active)
Potency [3]: 3.25 µM (active) and 2.35 µM (active)
Potency [4]: inactive
Potency [5]: inactive
Potency [10]: inactive
Potency [9]: inactive
Potency (CASKI): inactive
Potency (JEG-3): inactive
Potency (Tov-21-G): inactive

Cc1nnsc1C(=O)Nc1ccc(-n2nc(C(F)(F)F)cc2C(F)(F)F)cc1
outcome [1]: inactive
Potency [2]: 20.5 µM (active)
Potency [3]: 11.5 µM (active)
Potency [4]: inactive
Potency [5]: inactive
Potency [10]: inactive
Potency [9]: inactive
Potency (C33A): inactive
Potency (CASKI): inactive
Potency (Es-2): inactive
Potency (HeLa): inactive
Potency (Hek293T): inactive
Potency (JEG-3): inactive
Potency (OV90): inactive
Potency (Tov-21-G): inactive
Potency (Tov112D): inactive

COc1cc2nc(-c3cc(F)ccc3O)nc(N[C@@H]3CNC[C@H]3C(C)(C)O)c2cc1OC
Potency [7]: inactive
Potency [8]: inactive
outcome [1]: inactive
Potency [2]: 4.59 µM (active) and 1.48 µM (active)
Potency [3]: 4.09 µM (active) and 1.66 µM (active)
Potency [4]: inactive
Potency [5]: inactive
Potency [10]: inactive
Potency [9]: inactive
Z-AUC [6]: -0.315 (inactive)
Z-AUC [6, 11]: -0.378
Z-AUC ([6]; measured here: PEO4 Z-AUC): -0.09
Potency (C33A): inactive
Potency (CASKI): inactive
Potency (Es-2): inactive
Potency (HeLa): inactive
Potency (Hek293T): inactive
Potency (JEG-3): inactive
Potency (OV90): inactive
Potency (Tov-21-G): inactive
Potency (Tov112D): inactive

Reference: PubChem BioAssay (NCATS)
